Test results from ChEMBL document CHEMBL1857833, “Screening and optimization of specific chemical series against human African Trypanosomiasis (HAT)”.
Values joined by “and” are separate entries in the source; they are usually repeats but may differ in a detail not shown here. Identical values can stand only once. The whole screen tested about 4,400 compounds, of which about 390 (8.9%) showed an effect of 50% or more. The sample as a whole holds a higher share of strong results than the screen did.

System: Trypanosoma brucei
Assay: DNDI: Inhibition of Human African Trypanosomiasis, SBRI 427, in vitro at 2 ug.mL-1
Assay type: functional

In order of rising “% inhibition” value:
1. Cc1ccccc1-c1nc(CN2CCN(C/C=C/c3ccccc3)CC2)co1  -34%
2. CCOc1ccccc1-c1nc(CN(CCC#N)CC2CCCO2)co1 (centres undefined)  -20%
3. Clc1ccccc1-c1nc(CNCCc2ccccc2)co1  -15%
4. COCC(C)N/C(=N\O)c1cccnc1OCc1ccccc1F (centres undefined)  -13%
5. COCCN/C(=N\O)c1ccnc(Oc2ccc(SC)cc2)c1  -13%
6. CCCCC(CC)CNCc1coc(-c2ccc(Br)cc2)n1 (centres undefined)  -12%
7. COc1ccc(-c2nc(CN(C)Cc3cccc4ccccc34)co2)cc1  -11%
8. Cc1cccc(-c2nc(CNCc3ccc(C(C)(C)C)cc3)co2)c1  -9%
9. CCC(CC)NCc1coc(-c2ccccc2Cl)n1  -8%
10. CSc1ccc(Oc2nc(C)ccc2/C(=N/O)NC(C)C)cc1  -8%
11. COCC(C)N/C(=N\O)c1cccnc1Oc1ccccc1OC(C)C (centres undefined)  -8%
12. CC(C)COc1ncccc1/C(=N/O)NC1CC(C)CC(C)(C)C1 (centres undefined)  -8%
13. Cc1cn(/C(=N\O)c2cccnc2Oc2c(F)cccc2F)cn1  -7%
14. CSc1ccc(Oc2nc(C)ccc2/C(=N/O)NCC(C)(C)C)cc1  -6%
15. CCOc1ccccc1-c1nc(CN(CC)CCN(CC)CC)co1  -5%
16. COc1ccc(OC)c(NCc2coc(-c3ccco3)n2)c1  -5%
17. CC1CCCN1/C(=N\O)c1cccnc1OCc1ccccc1F (centres undefined)  -5%
18. Cc1ccc(/C(=N/O)N(C)c2ccccc2)c(OCc2ccccc2F)n1  -4%
19. N/C(=N\O)c1cccnc1OCc1cccc(F)c1  -4%
20. Cc1cc(C)cc(Oc2nc(C)ccc2/C(=N/O)NC2CC(C)CC(C)(C)C2)c1 (centres undefined)  -4%
21. CN(/C(=N\O)c1cccnc1OCc1cccc(F)c1)C1CCCCC1  -3%
22. Brc1ccccc1-c1nc(CNCCC2=CCCCC2)co1  -2%
23. CN(Cc1ccccc1)Cc1coc(-c2cccc3ccccc23)n1  -2%
24. Cc1cccc(Oc2ncccc2/C(=N/O)N(C)C2CCCCC2)c1C  -1%
25. COc1ccc(CN/C(=N\O)c2ccnc(Oc3cccc(C(C)C)c3)c2)cc1  -1%
26. Cc1cc(Oc2ccc(/C(=N/O)n3ccnc3)cn2)cc(C(C)C)c1  1%
27. O/N=C(/c1ccnc(Oc2cccc(F)c2)c1)N1CCCCCC1  3%
28. Cc1cc(Oc2ccc(/C(=N/O)N3CCSCC3)cn2)cc(C(C)C)c1  4%
29. COCCN/C(=N\O)c1ccnc(Oc2cccc(C(C)C)c2)c1  4%
30. CN(Cc1ccco1)/C(=N\O)c1cccnc1OCc1ccccc1F  5%
31. COCCN(/C(=N\O)c1ccc(Oc2ccc(C)cc2C)nc1)C(C)C  5%
32. COCCN(/C(=N\O)c1cccnc1Oc1ccccc1F)C(C)C  5%
33. Cc1ccc(/C(=N/O)NC2CCc3ccccc32)c(OCc2ccccn2)n1 (centres undefined)  5%
34. COc1ccccc1CCNCc1coc(-c2ccccc2Br)n1  6%
35. Cc1ccc(/C(=N/O)N2CCC(N(C)C)C2)c(Oc2cccc(F)c2)n1 (centres undefined)  6%
36. CCOc1ccccc1-c1nc(CNC2CCN(Cc3ccccc3)C2)co1 (centres undefined)  6%
37. CCOc1ccc(Oc2nc(C)ccc2/C(=N/O)NCc2ccco2)cc1  6%
38. Clc1cccc(N2CCN(Cc3coc(-c4ccccc4Br)n3)CC2)c1  7%
39. C=CCN1CCN(/C(=N\O)c2cccnc2Oc2ccc(Cl)cc2)CC1  7%
40. Cc1ccc(/C(=N/O)NC2CCC2)c(Oc2ccc3ccccc3c2)n1  7%
41. COc1ccc(OC)c(NCc2coc(-c3ccccc3C)n2)c1  8%
42. COCC(C)N/C(=N\O)c1ccnc(Oc2cccc(F)c2)c1 (centres undefined)  8%
43. O/N=C(\NCCN1CCOCC1)c1ccc(Oc2cccc3cccnc23)nc1  9%
44. CSc1ccc(Oc2cc(/C(=N/O)NCc3ccncc3)ccn2)cc1  9%
45. Cc1ccccc1-c1nc(CNCCC2=CCCCC2)co1  10%
46. COc1cccc(N2CCN(Cc3coc(-c4ccc(Cl)cc4Cl)n3)CC2)c1  10%
47. CSc1ccc(Oc2nc(C)ccc2/C(=N/O)NC2CC(C)CC(C)(C)C2)cc1 (centres undefined)  10%
48. Cc1ccc(-c2nc(CNCC(C)(C)CN(C)C)co2)cc1  10%
49. O=Cc1nccn1Cc1coc(-c2ccc(Br)cc2)n1  11%
50. Cc1ccc(/C(=N/O)NC(C)C)c(OCc2ccccn2)n1  11%
51. Cc1cccc(Oc2nc(C)ccc2/C(=N/O)NC2CCCC2)c1  11%
52. O/N=C(\NCc1c(F)cccc1F)c1ccnc(Oc2ccc(Cl)cc2)c1  12%
53. O/N=C(\Nc1ccon1)c1ccc(Oc2cccc3cccnc23)nc1  13%
54. CCOc1ccccc1CN/C(=N\O)c1ccnc(Oc2ccc(F)c(F)c2)c1  13%
55. Cc1ccc(/C(N)=N/O)c(Oc2cccc3ccc(C)nc23)n1  13%
56. CCOc1ccccc1-c1nc(CN2CCN(c3cc(C)nc4ccccc34)CC2)co1  14%
57. Cc1ccc([C@@H](C)NCc2coc(-c3ccc(Cl)cc3Cl)n2)cc1  14%
58. CCOc1ccccc1-c1nc(CNC(C)c2ccc(C)cc2)co1 (centres undefined)  15%
59. CCC(CC)N/C(=N\O)c1ccc(C)nc1Oc1cc(C)cc(C(C)C)c1  15%
60. COc1ccc(-c2nc(CNC[C@@H]3CCCO3)co2)cc1  16%
61. COc1ccc(CN/C(=N\O)c2cccnc2Oc2ccccc2SC)cc1  16%
62. COC[C@H]1CCCN1Cc1coc(-c2ccc(O)cc2)n1  16%
63. Cc1ccc(Oc2nc(C)ccc2/C(=N/O)NCc2cccs2)cc1  16%
64. Cc1ccc(/C(=N/O)NC2CC2)c(Oc2ccc3ccccc3c2)n1  16%
65. CC(CCc1ccccc1)NCc1coc(-c2ccc(F)cc2)n1 (centres undefined)  17%
66. O/N=C(\NC1CCc2ccccc21)c1ccnc(Oc2cccc3cnccc23)c1 (centres undefined)  18%
67. Cc1ccc(/C(=N/O)NCc2ccc(C)o2)c(OCc2ccccc2F)n1  18%
68. CCOc1cccc(-c2nc(CN(C)Cc3cc(OC)c(OC)c(OC)c3)co2)c1  18%
69. Cc1ccc(/C(=N/O)N2C(C)C=CC2C)c(Oc2cccc(C(C)C)c2)n1 (centres undefined)  20%
70. COc1ccc(Oc2cc(/C(=N/O)NCc3ccccc3C)ccn2)cc1  21%
71. C=CCN1CCN(/C(=N\O)c2ccnc(Oc3ccc(C)c4c3CCC4)c2)CC1  22%
72. Cc1ccc(/C(=N/O)NC2CCCCC2)c(Oc2cccc(C(C)C)c2)n1  22%
73. CN(C)CCN(Cc1ccccc1)Cc1coc(-c2ccc(Br)cc2)n1  23%
74. Cc1ccccc1-c1nc(CNC(C)C2CCCCC2)co1 (centres undefined)  23%
75. CCCN(CC1CC1)/C(=N\O)c1ccc(C)nc1Oc1cccc2cnccc12  23%
76. CCC(CC)N/C(=N\O)c1ccc(C)nc1Oc1ccc(F)cc1  24%
77. Cc1ccc(-c2nc(CNC(C)C3CCCCC3)co2)cc1 (centres undefined)  25%
78. CCOc1ccccc1CN/C(=N\O)c1ccc(Oc2cc(C)cc(C)c2)nc1  28%
79. CCOc1ccccc1-c1nc(CNC2C[C@H]3CC[C@@H]2C3)co1 (some centres undefined)  28%
80. CSc1ccccc1Oc1ncccc1/C(=N/O)NCc1cccs1  28%
81. COCCN(/C(=N\O)c1ccnc(Oc2ccc(Cl)cc2)c1)C(C)C  28%
82. COc1cc(C)ccc1Oc1nc(C)ccc1/C(=N/O)NC(C)C  29%
83. COCC(C)N/C(=N\O)c1ccc(Oc2ccc(Cl)cc2)nc1 (centres undefined)  31%
84. CCC(CC)N/C(=N\O)c1ccc(C)nc1Oc1ccc(C)cc1C  34%
85. CC(NCc1coc(-c2ccc(Br)cc2)n1)C1CCCCC1 (centres undefined)  36%
86. N/C(=N\O)c1ccc(Oc2cccc3ccccc23)nc1  36%
87. COCCN/C(=N\O)c1ccnc(Oc2ccc(OC)cc2)c1  41%
88. Cc1ccc(/C(=N/O)NCC2CCCCC2)c(OCc2ccccn2)n1  43%
89. CCOc1ccccc1-c1nc(CNCCC2=CCCCC2)co1  53%
90. COCCN/C(=N\O)c1ccnc(Oc2ccc(Cl)cc2)c1  55%
91. Cc1ccc(/C(=N/O)NC2CC(C)CC(C)(C)C2)c(OCc2ccccn2)n1 (centres undefined)  56%
92. CCC(CC)N/C(=N\O)c1ccc(C)nc1Oc1ccc(C)cc1  70%
93. COCC(C)N/C(=N\O)c1ccnc(Oc2cccc(C(C)C)c2)c1 (centres undefined)  71%
94. CCC(CC)N/C(=N\O)c1cccnc1Oc1ccccc1OC  76%
95. COCC(C)N/C(=N\O)c1ccnc(Oc2ccc(SC)cc2)c1 (centres undefined)  86%
96. CCOc1ccc(-c2nc(CNC(C)C3CCCCC3)co2)cc1 (centres undefined)  87%
97. CCC(CC)N/C(=N\O)c1cccnc1Oc1ccccc1F  96%
98. Cc1ccc(/C(=N/O)NC2CC(C)CC(C)(C)C2)c(OCC(C)C)n1 (centres undefined)  97%
99. Cc1ccc(/C(=N/O)NC2CCCCC2)c(Oc2ccc3ccccc3c2)n1  97%
100. CN(/C(=N\O)c1cccnc1OCc1ccccc1F)c1ccccc1  98%
101. CN(/C(=N\O)c1cccnc1OCc1cccc(F)c1)c1ccccc1  98%
102. CCOc1ccccc1-c1nc(CNC(C)C2CCCCC2)co1 (centres undefined)  98%
103. Cc1cccc(Oc2nc(C)ccc2/C(=N/O)NC2CCCCC2)c1  98%
104. CCOc1ccccc1-c1nc(CNC2CCCCCCCCCCC2)co1  99%
105. CCC(CC)N/C(=N\O)c1ccc(C)nc1Oc1ccc(SC)cc1  99%
106. CCC(CC)N/C(=N\O)c1cccnc1Oc1ccccc1SC  99%
107. CCC(CC)N/C(=N\O)c1cccnc1Oc1c(F)cccc1F  99%
108. COCC(C)N/C(=N\O)c1ccnc(Oc2ccc(Cl)cc2)c1 (centres undefined)  99%
109. CCC(CC)N/C(=N\O)c1ccc(C)nc1Oc1ccc(C)cc1OC  100%
110. Cc1ccc(/C(=N/O)NC2CCC(C)CC2)c(OCc2ccccn2)n1 (centres undefined)  100%

For `CC(NCc1coc(-c2cccc3ccccc23)n1)C1CCCCC1` (centres undefined), the “% inhibition” value was 87% and 90%.
For `CCOc1ccccc1-c1nc(CNC(C)c2cccc3ccccc23)co1` (centres undefined), the “% inhibition” value was 5% and 9%.
For `CC(NCc1coc(-c2ccccc2Br)n1)C1CCCCC1` (centres undefined), the “% inhibition” value was -30% and -35%.
`CCC(NCc1coc(-c2ccc(C)cc2)n1)c1ccccc1` (centres undefined) was tested, and the “% inhibition” value was -6% and 4%.
